Source: PubChem BioAssay (Tox21)
Unmarked numbers belong to inactive results. Inconclusive results are not listed. Where a call stands in place of a potency, no number is given. Active and inactive are the calls of the source. Unless noted, calls follow the shape of the dose curve; as a rule, active = well fitted curve in the direction sought with a large enough effect in the repeat runs; inconclusive = weak or mixed curves; inactive = no such curve, though single readings can be large; an effect the other way counts as inactive or inconclusive.

Columns and labels:
[1] = qHTS assay to identify small molecule antagonists of the estrogen related receptor (ERR) signaling pathway from Tox21 library - cell viability counter screen (AID 1224834); also: nearly all actives have a fitted effect of over 30% in size
Summary of the method: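 Seeded ERR cells were rested 6 h at 37 C/5% CO2 before compounds, positive and negative controls or DMSO were added. Incubation continued for 17.5 h, and viability was then quantified by CellTiter-Fluor fluorescence.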

[2] = target: Luciferin 4-monooxygenase (Photinus pyralis) (UniProt P08659); experiment: qHTS assay to identify small molecule inhibitors of firefly luciferase (AID 1224835); also: nearly all actives have a fitted effect of over 25% in size; also: potency is read from the fitted curve at half-maximal effect
Summary of the method: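 Quantitative HTS format; KM concentrations of both substrates. Purified P. pyralis FLuc activity quantified from luminescence images.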

[3] = qHTS assay to identify small molecule agonists of the constitutive androstane receptor (CAR) signaling pathway - cell viability counter screen (AID 1224836); also: nearly all actives have a fitted effect of over 45% in size
Summary of the method: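 Compound titrations (15 concentrations) went onto HepG2-CYP2B6-hCAR cells 4 h after seeding, alongside PK11195 at a final 0.75 uM; a 23 h, 37 C/5% CO2 incubation preceded CellTiter-Fluor viability measurement.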

[4] = qHTS assay to identify small molecule antagonists of the constitutive androstane receptor (CAR) signaling pathway - cell viability counter screen (AID 1224837); also: nearly all actives have a fitted effect of over 45% in size
Summary of the method: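 To flag cytotoxic false antagonists, HepG2 hCAR/CYP2B6-2.2kb cells were treated 23 hr with 15-concentration compound series and 50 nM CITCO at 37 C/5% CO2; CellTiter-Fluor fluorescence was the measured end point.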

[5] = target: Nuclear receptor subfamily 1 group I member 3 (Homo sapiens) (UniProt Q14994); experiment: qHTS assay to identify small molecule antagonists of the constitutive androstane receptor (CAR) signaling pathway (AID 1224838);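 also: HepG2 cells stably expressing hCAR with CYP2B6 luciferase reporter stimulated by CITCO; nearly all actives have a fitted effect of over 40% in size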
Summary of the method: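 Human hepatoma HepG2 cells expressing hCAR and a CYP2B6 promoter (2.2 kb) luciferase construct; compound titration (15 points) with 50 nM CITCO final, 24 h at 37 C/5% CO2; luminescence via ONE-Glo after 30 min at room temperature.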

[6] = target: Nuclear receptor subfamily 1 group I member 3 (Homo sapiens) (UniProt Q14994); experiment: qHTS assay to identify small molecule agonists of the constitutive androstane receptor (CAR) signaling pathway (AID 1224839);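 also: HepG2 cells stably carrying human CAR and a CYP2B6 luciferase reporter; nearly all actives have a fitted effect of over 15% in size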
Summary of the method: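 In this screen, CAR-driven CYP2B6 promoter activity is measured by luminescence in HepG2-CYP2B6-hCAR cells after 24 h with test compounds and 0.75 uM PK11195 (final concentration).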

[7] = qHTS assay to identify small molecule antagonists of the estrogen related receptor signaling pathway with the pleiotropic PPARgamma coactivator (PGC) from Tox21 10K library - cell viability counter screen (AID 1224840; active = well fitted cell-killing curve with a large enough effect in the repeat runs, not every such curve was filed as active; also: nearly all actives have a fitted effect of over 40% in size)
Summary of the method: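 Seeded PGC/ERR cells (2,000/well, 6 h, 37 C/5% CO2) get compound by pin tool; 17.5 h incubation at 37 C; CellTiter-Fluor added, 30 min, fluorescence measured.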

[8] = qHTS assay to identify small molecule antagonists of the estrogen related receptor signaling pathway with the pleiotropic PPARgamma coactivator (PGC) from Tox21 10K library (AID 1224841; call rule not given here; also: actives are mostly falling curves and most rising ones were filed inactive; nearly all actives have a fitted effect of over 50% in size)
Summary of the method: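 Test chemicals dissolved in DMSO were applied to pre-incubated (6 h) PGC/ERR cells at 2,000 cells/well for an 18 h, 37 C treatment; reporter luminescence was then read using One-Glo.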

[9] = qHTS assay to identify small molecule agonists of the estrogen related receptor signaling pathway with the pleiotropic PPARgamma coactivator (PGC) from Tox21 10K library (AID 1224842); also: nearly all actives have a fitted effect of over 15% in size
Summary of the method: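 PGC/ERR reporter cells (NTP line) were seeded 2,000 per well, rested 6 h at 37 C/5% CO2, then pin-dosed with compounds in DMSO for 18 h at 37 C; luciferase read by One-Glo luminescence after 30 min at room temperature.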

[10] = target: Thyrotropin receptor (Homo sapiens) (UniProt P16473); experiment: qHTS assay to identify small molecule agonists of the thyroid stimulating hormone receptor (TSHR) signaling pathway (AID 1224843; calls by dose curve; also: nearly all actives have a fitted effect of over 45% in size)
Summary of the method: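 Compounds are titrated over 15 concentrations, in triplicate, onto TSHR-HEK293 cells seeded at 800/well. Plates sit 30 min at room temperature before cAMP-d2 and anti-cAMP cryptate are added; signal is read after a further hour.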

[11] = qHTS assay to identify small molecule agonists of the hypoxia (HIF-1) signaling pathway - cell viability counter screen (AID 1224844; calls by dose curve; also: nearly all actives have a fitted effect of over 50% in size)
Summary of the method: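 HRE-bla ME-180; 0.5% dFBS; cpd 17 h, 37C, 5% CO2; CellTiter-Glo lum., 30 min RT, post-FRET read, same wells.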

[12] = qHTS assay to identify small molecule agonists of H2AX (AID 1224845; active = well fitted activation curve with a large enough effect in the signal ratio in the repeat runs, not every such curve was filed as active; the % refers to the signal ratio)
Summary of the method: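 Wild-type CHO-K1 cells plated overnight, then exposed 3 hr at 37C to compounds at 15 concentrations (0.76% DMSO). Lysed, then HTRF anti-pH2AX(S139)-cryptate/anti-H2AX-d2 detection after 24 hr at room temperature; emissions 665 and 620 nm.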

[13] = qHTS assay to identify small molecule agonists of the hypoxia (HIF-1) signaling pathway (AID 1224846; active = well fitted activation curve with a large enough effect in the signal ratio in the repeat runs, not every such curve was filed as active; the % refers to the signal ratio)
Summary of the method: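 Reporter induction in HRE-bla ME-180 cells is taken as agonism: cells sit 5 hrs after plating, receive compounds or DMSO only, incubate 17 hrs at 37C under 5% CO2, and are loaded with CCF4-AM for beta-lactamase FRET measurement.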

[14] = qHTS assay to identify small molecule agonists of H2AX - cell viability counter screen (AID 1224847; calls by dose curve; also: top concentration of the series differs between compounds; nearly all actives have a fitted effect of over 30% in size)
Summary of the method: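 Read-out: CellTiter-Glo luminescence, 30 min RT. Cells: wild-type CHO-K1, 1000/well, 10% FBS, plated overnight at 37C. Treatment: 15 concentrations, 3 hr, 37C, 0.76% DMSO.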

[15] = qHTS assay to identify small molecule antagonists of the estrogen related receptor (ERR) signaling pathway from Tox21 library (AID 1224848); also: nearly all actives have a fitted effect of over 50% in size
Summary of the method: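 First, 2,000 ERR cells per well were plated and held 6 h at 37 C/5% CO2. Next, compounds in DMSO were pinned in and left 18 h at 37 C. Finally, ONE-Glo was added and luminescence read after 30 min at room temperature.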

[16] = qHTS assay to identify small molecule agonists of the estrogen related receptor (ERR) signaling pathway from Tox21 library (AID 1224849; calls by dose curve; also: nearly all actives have a fitted effect of over 15% in size); conditions: ERR reporter cell line, ONE-Glo luciferase, 18 h; at 92.4 µM (top of the series) unless noted
Summary of the method: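 Tox21 compounds tested for ERR agonism in an NTP reporter cell line: 18 h treatment at 37 C, then ONE-Glo luminescence.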

[17] = qHTS RealTime-Glo MT Cell Viability Assay in HepG2 cells - 24 hour (AID 1224867); also: nearly all actives have a fitted effect of over 50% in size
Summary of the method: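 Cell number in HepG2 cultures estimated from NanoLuc luminescence generated by metabolic reduction of a prosubstrate by living cells. The homogeneous, nonlytic format allowed repeated reads at 0, 8, 16, 24, 32 and 40 h of compound exposure.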

[18] = qHTS RealTime-Glo MT Cell Viability Assay in HEK293 cells - 32 hour (AID 1224868)
Summary of the method: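 Homogeneous bioluminescent viability format in HEK293 cells (600 cells/well). Following 5 h at 37 C/5% CO2, 23 nL compound was pintooled; the signal was measured repeatedly during 40 h incubation.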

[19] = A CellTox Green Cytotoxicity Assay to monitor cytotoxicity in HEK293 cells - 0 hour (AID 1224869); also: nearly all actives have a fitted effect of over 50% in size; also: potency is read from the fitted curve at half-maximal effect
Summary of the method: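 Tox21 screen in HEK293: membrane-impermeant cyanine dye fluoresces on binding dead-cell DNA; compound pinned 5 h post-seeding, plates held at 37 C, signal read repeatedly through 40 h.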

[20] = qHTS RealTime-Glo MT Cell Viability Assay in HepG2 cells - 40 hour (AID 1224870); also: nearly all actives have a fitted effect of over 50% in size
Summary of the method: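 HepG2 cells mixed with RealTime-Glo MT reagents (NanoLuc plus cell-permeant prosubstrate) were seeded at 600 cells/well, incubated 5 h at 37 C/5% CO2, then pinned with compounds in DMSO; nonlytic luminescence tracked viability during 40 h treatment.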

Chain of Nuclear receptor subfamily 1 group I member 3 (Homo sapiens) (Q14994 whole entry, looked up): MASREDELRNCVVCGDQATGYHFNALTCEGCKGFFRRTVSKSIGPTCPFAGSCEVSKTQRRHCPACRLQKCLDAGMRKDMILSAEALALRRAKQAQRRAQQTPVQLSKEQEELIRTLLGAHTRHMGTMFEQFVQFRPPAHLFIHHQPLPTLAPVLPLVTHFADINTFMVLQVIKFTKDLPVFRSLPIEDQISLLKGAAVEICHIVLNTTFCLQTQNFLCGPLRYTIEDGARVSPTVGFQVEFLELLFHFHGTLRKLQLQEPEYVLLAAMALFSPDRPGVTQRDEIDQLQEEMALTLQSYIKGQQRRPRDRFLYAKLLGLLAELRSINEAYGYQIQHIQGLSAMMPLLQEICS
Chain of Thyrotropin receptor (Homo sapiens) (P16473 whole entry, looked up): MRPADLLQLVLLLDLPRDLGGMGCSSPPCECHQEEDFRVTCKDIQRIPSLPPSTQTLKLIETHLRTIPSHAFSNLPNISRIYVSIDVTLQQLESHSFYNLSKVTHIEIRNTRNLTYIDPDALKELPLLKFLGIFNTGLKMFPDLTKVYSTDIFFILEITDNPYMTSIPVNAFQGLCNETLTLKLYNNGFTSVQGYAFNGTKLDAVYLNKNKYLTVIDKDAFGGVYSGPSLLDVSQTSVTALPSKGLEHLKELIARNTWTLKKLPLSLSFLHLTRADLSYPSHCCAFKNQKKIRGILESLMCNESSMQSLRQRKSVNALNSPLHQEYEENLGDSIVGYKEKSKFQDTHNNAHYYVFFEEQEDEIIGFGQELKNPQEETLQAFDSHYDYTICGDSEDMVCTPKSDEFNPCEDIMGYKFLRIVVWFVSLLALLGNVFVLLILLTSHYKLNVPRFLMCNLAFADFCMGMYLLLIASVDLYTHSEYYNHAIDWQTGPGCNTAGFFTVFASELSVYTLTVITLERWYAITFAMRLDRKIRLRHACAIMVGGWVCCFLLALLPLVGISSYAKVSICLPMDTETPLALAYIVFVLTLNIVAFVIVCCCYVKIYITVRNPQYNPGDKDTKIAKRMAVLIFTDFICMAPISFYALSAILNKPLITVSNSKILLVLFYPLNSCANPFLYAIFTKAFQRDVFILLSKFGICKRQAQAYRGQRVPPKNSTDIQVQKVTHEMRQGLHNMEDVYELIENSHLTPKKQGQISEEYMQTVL
Chain of Luciferin 4-monooxygenase (Photinus pyralis) (P08659 whole entry, looked up): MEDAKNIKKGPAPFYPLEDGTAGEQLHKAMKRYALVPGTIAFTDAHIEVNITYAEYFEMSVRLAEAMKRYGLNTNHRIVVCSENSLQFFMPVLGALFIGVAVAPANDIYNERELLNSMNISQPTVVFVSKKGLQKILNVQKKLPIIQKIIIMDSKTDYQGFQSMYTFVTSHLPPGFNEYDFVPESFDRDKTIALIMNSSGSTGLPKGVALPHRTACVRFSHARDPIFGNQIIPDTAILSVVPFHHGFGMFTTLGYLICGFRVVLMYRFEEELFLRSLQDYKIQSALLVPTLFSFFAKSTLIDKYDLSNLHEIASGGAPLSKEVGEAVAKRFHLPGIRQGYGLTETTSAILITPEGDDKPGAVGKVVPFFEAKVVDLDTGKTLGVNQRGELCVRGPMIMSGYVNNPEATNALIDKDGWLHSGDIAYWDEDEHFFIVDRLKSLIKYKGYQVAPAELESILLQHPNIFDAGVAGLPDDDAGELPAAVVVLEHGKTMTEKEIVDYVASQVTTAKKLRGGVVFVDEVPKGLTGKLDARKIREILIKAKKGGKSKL

Row | SMILES | Potency [1] | Potency [2] | Potency [3] | Potency [4] | Potency [5] | Potency [6] | Potency [7] | Potency [8] | Potency [9] | Potency [10] | Potency [11] | Potency [12] | outcome [13] | Potency [14] | Potency [15] | activity change, positive = activation [16] | Potency [17] | Potency [18] | Potency [19] | Potency [20]
1 | c1cnc2c(n1)CCCC2 | inactive | inactive | inactive | inactive | inactive | inactive | inactive | inactive | inactive | inactive | inactive | inactive | inactive | inactive | inactive | 3.42% | inactive | inactive | 43.6 µM (active) | inactive
2 | NCC1CCCC(CN)C1 (centres undefined) | inactive | inactive | inactive | inactive | inactive | inactive | inactive | inactive | inactive |  | inactive | inactive | inactive | inactive | inactive | -0.124% | inactive | inactive |  | inactive
3 | CN(C)CCOC1=Cc2ccccc2Sc2ccc(Cl)cc21 | inactive | inactive | inactive | inactive | inactive | inactive | inactive | inactive | inactive | inactive |  | inactive | inactive | inactive |  | -11.9% [at 42.5 µM] |  | inactive | inactive | 
4 | O=C(/C=C/c1ccccc1)OCCCc1ccccc1 | inactive | 17.8 µM (active) | inactive | inactive | inactive | inactive | inactive | inactive | inactive | inactive | inactive | inactive | inactive | inactive | inactive |  | inactive | inactive | inactive | inactive
5 | COc1cc2[nH]c(=O)[nH]c(=O)c2cc1OC | inactive | inactive | inactive | inactive | inactive | inactive | inactive | inactive | inactive | inactive | inactive | inactive | inactive | inactive | inactive | 2.16% [at 42.5 µM] | inactive |  |  | inactive
6 | CC1(C)C(=O)N(Br)C(=O)N1Cl | inactive | inactive | inactive | inactive | inactive | inactive | inactive | inactive | inactive | inactive | inactive | inactive | inactive | inactive |  | 1.48% | inactive | inactive | inactive | inactive
7 | O=C(NCCCN1CCOCC1)c1ccc(Cl)cc1 | inactive | inactive | inactive | inactive | inactive | inactive | inactive | inactive | inactive | inactive | inactive | inactive | inactive | inactive | inactive | 11.6% [at 42.5 µM] | inactive |  | inactive | inactive
